The entries come from a sample that favours hits as a whole.
CBFb-RUNX1 inh = inhibitors of human CBF-beta and RUNX1 interaction; Q01196+Q13951; AlphaScreen CBFb-His/RUNX1-biotin binding, biochemical; Potency, µM (doses to about 59.8 µM), inactives show top-dose activity, negative = inhibition, hits mostly inhibitors; 230,000 tested, under 10 active; AID 1477; further: % of control where 0% means no effect
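CBFb-His/RUNX1-biotin, 30 nM each, preincubated 20 min RT; compound 15 min RT; Ni + streptavidin beads 50 ng each, 90 min RT; AlphaScreen read.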
MLL CXXC-DNA inh = blocks binding of human MLL CXXC domain to DNA | 290,000 tested, 0.037% active | Potency, µM (doses to about 115 µM), for the others: at the highest dose activity change, negative = inhibition, usual class: inhibitors | Q03164 | MLL-CXXC / FITC-HOXA9 DNA fluorescence polarization | AID 2662; active means well fitted inhibition curve with a large enough effect in the polarisation, with a control signal flat, not every such curve was filed as active; inconclusive means small, poorly fitted or top-dose-only effect, or effect the other way, or a change in a side signal; inactive means no such curve, though single readings can be large or run the other way; the % refers to the polarisation; further: potency means the concentration at half of the fitted maximal effect
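Steps: dispense CXXC domain solution (7 uM) → pin compounds or unlabeled HOX-A9 DNA control → 5 min ambient → add FLSN-HOX-A9 solution (50 nM) → spin → 30 min ambient → fluorescence polarization. Tris pH 7.5/NaCl/DTT/BSA buffer.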
Menin MLL FP FL = menin-MLL binding inhibition, fluorescein peptide. Fluorescence polarization, fluorescein-MLL peptide displacement from menin. FP activity change, % at 61.4 µM. 290,000 tested, under 10 active; active means well fitted curve in the direction sought with a large enough effect in the polarisation, not every such curve was filed as active; inconclusive means small, poorly fitted or top-dose-only effect, or effect the other way, or a change in a side signal; inactive means no such curve, though single readings can be large or run the other way; the % refers to the polarisation; further: % of control where 0% means no effect
Menin MLL FP TR = inhibitors of human menin-MLL interaction, mutant MLL peptide. Menin + Texas Red MLL mutant peptide, fluorescence polarization. Potency, µM (titrated, usually from 61.6 µM), without a hit: top-dose FP activity change, negative = inhibition, actives largely listed as inhibitors. 270,000 tested, 0.23% active; active means well fitted inhibition curve with a large enough effect in the polarisation, with a control signal flat, not every such curve was filed as active; inconclusive means small, poorly fitted or top-dose-only effect, or effect the other way, or a change in a side signal; inactive means no such curve, though single readings can be large or run the other way; the % refers to the polarisation; further: potency means the concentration at half of the fitted maximal effect; % of control where 0% means no effect
Target sequence (O00255 whole entry, looked up): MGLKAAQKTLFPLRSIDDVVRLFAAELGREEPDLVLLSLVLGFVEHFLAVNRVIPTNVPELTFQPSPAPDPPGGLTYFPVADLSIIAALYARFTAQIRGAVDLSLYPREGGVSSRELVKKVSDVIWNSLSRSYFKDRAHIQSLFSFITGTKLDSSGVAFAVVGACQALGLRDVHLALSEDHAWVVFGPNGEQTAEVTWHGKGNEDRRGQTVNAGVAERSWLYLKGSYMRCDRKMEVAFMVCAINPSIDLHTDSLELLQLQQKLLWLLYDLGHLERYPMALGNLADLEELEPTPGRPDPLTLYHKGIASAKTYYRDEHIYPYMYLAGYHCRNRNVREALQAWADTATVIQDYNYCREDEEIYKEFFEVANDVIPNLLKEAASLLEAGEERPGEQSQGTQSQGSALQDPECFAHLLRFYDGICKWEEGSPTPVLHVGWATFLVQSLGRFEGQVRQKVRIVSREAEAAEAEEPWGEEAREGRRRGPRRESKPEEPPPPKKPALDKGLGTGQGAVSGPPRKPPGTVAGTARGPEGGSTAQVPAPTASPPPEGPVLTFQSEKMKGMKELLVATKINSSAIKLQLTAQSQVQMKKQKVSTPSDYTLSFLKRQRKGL
Lamin A splicing = changes lamin A minigene splicing in HeLa cells | 200,000 tested, 0.01% active | Potency, µM (series often up to 46.1 µM), without a hit: at the highest dose ratio change, negative = inhibition, actives largely listed as inhibitors | HeLa LMNA splicing GFP/RFP minigene ratio, 48 h; active means well fitted inhibition curve with a large enough effect in the signal ratio, with a control signal flat, not every such curve was filed as active; inconclusive means small, poorly fitted or top-dose-only effect, or effect the other way, or a change in a side signal; the % refers to the signal ratio; further: potency means the concentration at half of the fitted maximal effect; on the % scale 0 is the no-effect control and ±100 the full control effect
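Read-out is the ratio of GFP to DsRed2 object intensity, acquired by 488 nm laser-scanning cytometry on HeLa lamin A-EGFP minigene reporter cells. Compound incubation 48 hrs at 37 °C in Opti-MEM with 2% FBS; DMSO 0.5% final.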
MLL CXXC Fl = inhibitors of human MLL CXXC domain-DNA interaction; 200 tested, 70% active; Potency, µM (titrated, usually from 345 µM), for inactives: at the highest dose activity change, negative = inhibition, usual class: inhibitors; shares compounds with MLL CXXC-DNA inh; MLL CXXC-DNA binding, fluorescein FP; further: potency means the concentration at half of the fitted maximal effect; nearly all actives have a fitted effect of over 80% in size
MLL CXXC TxRed = MLL CXXC-DNA interaction inhibition, Texas Red FP; MLL CXXC-DNA binding, Texas Red fluorescence polarization; 200 tested, 40% active; Potency, µM (doses to about 345 µM), inactives show at the highest dose activity change, negative = inhibition, most hits filed as inhibitors; shares compounds with MLL CXXC-DNA inh; further: potency means the concentration at half of the fitted maximal effect; on the % scale 0 is the no-effect control and ±100 the full control effect; nearly all actives have a fitted effect of over 75% in size
MLL CXXC TRF = inhibitors of human MLL CXXC domain-DNA interaction, HTRF format; MLL CXXC-DNA binding, HTRF, biochemical; AID 624162; shares compounds with MLL CXXC-DNA inh; 210 tested, 30% active; Potency, µM (doses to about 172 µM), for inactives: at the top dose activity change, negative = inhibition, most hits filed as inhibitors; further: on the % scale 0 is the no-effect control and ±100 the full control effect; nearly all actives have a fitted effect of over 80% in size
Numbers without * were called inactive; i = inactive; ? = inconclusive; / = no result shown; [ ] = another dose, or the depositor's remark. Unless noted, the call rests on the fitted dose curve; in most records, active means well fitted curve in the direction sought with a large enough effect; inconclusive means small, poorly fitted or top-dose-only effect, or another doubt; inactive means no such curve, though single readings can be large; an effect the other way counts as inactive or inconclusive.

SMILES | CBFb-RUNX1 inh | MLL CXXC-DNA inh | Menin MLL FP FL | Menin MLL FP TR | Lamin A splicing | MLL CXXC Fl | MLL CXXC TxRed | MLL CXXC TRF
O=C(O)CN1C(=O)/C(=C\c2cccc(OCc3ccc(Cl)cc3Cl)c2)SC1=S | / | ? | 1 | 54% | / | ? | 23% | -103%
Cc1nc2cc(C(=O)O)ccc2s1 | 5% | -7% | 0 | -7% | 5% | / | / | /
CSC1=NCCCN1C(=O)c1c(-c2ccccc2Cl)noc1C | -7% | ? | -3 | / | / | ? | 25% | -5%
Cc1ccc(S(=O)(=O)NC2=C(N3CCN(c4ccccc4F)CC3)C(=O)c3ccccc3C2=O)cc1 | ? | -10% | -13 | ? | 5%[0.0737 µM] | / | / | /
COc1ccc(C2=Nn3c(nnc3-c3cccc(OC)c3)SC2)cc1 | 3% | / | -1 | 2% | / | / | / | /
CCNC(=O)Cc1c(OC)ccc2cc(Br)ccc12 | 7% | -12% | 0 | -12% | -16%[46 µM] | / | / | /
COc1ccc(C(C[N+](=O)[O-])C2(c3ccc(OC)c(OC)c3)C(=O)c3ccccc3C2=O)cc1 (configuration not stated) | -12% | ? | 2 | 10% | ? | 25% | 18% | 23%
COc1ccccc1/C=C1/C(=O)ON=C1C | / | ? | -7 | -3% | / | 100µM* | 126µM* | -14%
O=C1OC(O)C(C(Cl)Cl)=C1Cl (configuration not stated) | 10%[21.7 µM] | / | / | / | / | / | / | /
COc1ccc(NC(=O)c2cc(=O)[nH]c3ccccc23)cc1 | / | -3% | -10 | -14% | / | / | / | /
Cc1cccc(NC(=S)NC(=O)c2cc(-c3ccccc3)nc3ccccc23)c1 | -13% | -1% | -1 | 35µM* | 12% | / | / | /
COc1ccc(C(=O)Nc2ccccc2C(=O)N/N=C/c2cccc3ccccc23)cc1 | -10% | 31% | 6 | 28µM* | 11% | / | / | /
CCCCC1OC2(C)OC(=N)C1(C#N)C(C#N)(C#N)C2c1ccccc1 (configuration not stated) | 3% | 22µM* | ? | -27% | -11% | 28µM* | ? | -5%
COc1ccccc1N1CCN(CCn2c(=O)c3c(c4ccccc4n3C)n(C)c2=O)CC1 | 21% | / | / | / | / | / | / | /
O=C(Nc1ccc(F)cc1)N1CCOCC1 | -5% | 4% | -3 | 0% | 18% | / | / | /
CC1CC=CC2C1C(=O)N(Cc1ccccc1)C2c1ccc(F)c(Br)c1 (configuration not stated) | ? | / | 0 | ? | / | / | / | /
CO[C@H]1C[C@@H]2CC[C@@H](C)[C@@](O)(O2)C(=O)C(=O)N2CCCC[C@H]2C(=O)O[C@H]([C@H](C)C[C@@H]2CC[C@@H](OCCO)[C@H](OC)C2)CC(=O)[C@H](C)/C=C(\C)[C@@H](O)[C@@H](OC)C(=O)[C@H](C)C[C@H](C)/C=C/C=C/C=C/1C | / | 4% | 1 | -9% | / | / | / | /
COc1ccc(NS(=O)(=O)c2ccc(Cl)s2)cn1 | 6% | ? | ? | / | / | 126µM* | 2% | 0%
CCc1sc(C(C2C(=O)CC(C)(C)CC2=O)C2C(=O)CC(C)(C)CC2=O)cc1[N+](=O)[O-] | -3% | ? | -4 | 5% | ? | 0% | 113µM* | 31µM*
Cc1cccc(-n2c(C)cc(C=C3C(=O)c4ccccc4C3=O)c2C)c1 | ? | 32µM* | ? | ? | -1% | 142µM* | ? | 41%
Cc1ccc2c(Br)cc(Br)c(O)c2n1 | / | -10% | -5 | -9% | / | / | / | /
O=C(CSC1=NS(=O)(=O)c2ccccc21)Nc1ccccc1 | 5% | 32µM* | 1 | -1% | -1% | -2% | 113µM* | 24µM*
C/C(=N\Nc1nc2ccccc2c(=O)n1O)c1ccco1 | / | ? | -1 | 17% | / | ? | ? | ?
O=C(O)c1ccccc1-c1c2cc(Br)c(=O)c(Br)c-2oc2c(Br)c(O)c(Br)cc12 | ? | ? | ? | ? | / | 0.63µM* | 5µM* | -62%
O=[N+]([O-])c1ccc(Oc2ccc(S(=O)(=O)Nc3ccccc3)cc2)cc1 | -24% | -4% | 3 | ? | ? | / | / | /
SMILES | CBFb-RUNX1 inh | MLL CXXC-DNA inh | Menin MLL FP FL | Menin MLL FP TR | Lamin A splicing | MLL CXXC Fl | MLL CXXC TxRed | MLL CXXC TRF
O=C1/C(=C/c2cccs2)Cc2ccccc21 | -4% | 7% | 9 | 26% | -8% | / | / | /
COc1ccc2cc(Br)ccc2c1CC(=O)NCC1CCCO1 (configuration not stated) | 5% | 32µM* | 1 | 3% | ? | -1% | 30% | 29%
CCOC(=O)c1c(NC(C)=O)sc2c(OCCN(CC)CC)c(Br)ccc12 | 4% | 35µM* | 2 | ? | / | 113µM* | 5% | 2%
Cc1noc(C)c1-c1ccc2ncnc(NCc3ccc(Br)cc3)c2c1 | 13% | / | -3 | 45% | / | / | / | /
CC(Cc1ccc(O)c(O)c1)(NN)C(=O)O (configuration not stated) | / | / | 2 | -10% | -1% | / | / | /
CCCCCC(CC)COC(=O)CC(C(=O)OCC(CC)CCCC)S(=O)(=O)O (configuration not stated) | / | / | -1 | -11% | / | / | / | /
O=C1C(=Cc2cccs2)C(=O)c2ccccc21 | 1% | ? | -4 | 10% | 1% | 22µM* | ? | 15%
Clc1cc(Cl)c(OCC#CI)cc1Cl | / | 11% | 0 | 3% | / | / | / | /
O=C(OCC1OC(OC(=O)c2cc(O)c(O)c(OC(=O)c3cc(O)c(O)c(O)c3)c2)[C@@H](OC(=O)c2cc(O)c(O)c(OC(=O)c3cc(O)c(O)c(O)c3)c2)C(OC(=O)c2cc(O)c(O)c(OC(=O)c3cc(O)c(O)c(O)c3)c2)C1OC(=O)c1cc(O)c(O)c(OC(=O)c2cc(O)c(O)c(O)c2)c1)c1cc(O)c(O)c(OC(=O)c2cc(O)c(O)c(O)c2)c1 (some centres not stated) | / | 63µM* | ? | ? | ? | 3.6µM* | 4.5µM* | 0.39µM*
O=C1C(Cl)=C(NS(=O)(=O)c2ccc([N+](=O)[O-])cc2)C(=O)c2ccccc21 | 4% | 50µM* | -2 | / | / | 56µM* | 100µM* | 77µM*
Cc1cccc(-c2cc(C(=O)Nc3ccc4c(c3)OCCO4)c3ccccc3n2)c1 | 1% | 13% | 5 | 2% | ? | / | / | /
NC(=O)CN1C(=O)C(=O)N(Cc2cccc(Cl)c2)C1=O | / | ? | 2 | 3% | / | 66% | -9% | -3%
COc1cc(/C=C2/C(=O)N(c3ccc(C(=O)O)cc3)N=C2C)cc(OC)c1O | / | 31% | 20 | ? | / | / | / | /
